Measurements as given in PubChem BioAssay AID1159580 (chemical genetic matrix, 2015).
Out of some 5,500 compounds screened, about 2,000 (36%) were called active. Roughly 18% stayed inconclusive and do not appear here. No stated cut-off is given here; in the data, active means normalized growth mostly below about 0.91 (no sharp cut-off); inconclusive means no clear call, values can overlap the other calls; inactive means mostly above about 0.92. This is one part of the list. Where a SMILES comes first, the peptide text is derived from it.

Assay: chemical genetic growth profiling, strain panel (AID 1159580);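 further: tested at 20 µM; growth read once vehicle control cultures reached saturation at 30 °C; 1 = growth at the plate median or of vehicle wells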
Details: growth OD

Measured: normalized growth

CC(=O)N[C@@H](CC(=O)O)C(=O)N[C@@H](CCC(=O)O)C(=O)O (Ac-Asp-Glu-OH)
inactive: S. cerevisiae deletion strains, locus YJR075W, strain HOC1, stronger effect = lower value 1.01 | S. cerevisiae deletion strains, locus YKL009W, strain mrt4, stronger effect = lower value 0.987 | S. cerevisiae deletion strains, locus YKL068W, stronger effect = lower value 0.997 | S. cerevisiae deletion strains, locus YKL085W, strain MDH1 (second series), stronger effect = lower value 0.985 | S. cerevisiae deletion strains, locus YKL085W, strain MDH1, stronger effect = lower value 0.985 | S. cerevisiae deletion strains, locus YKL160W, strain elf1, stronger effect = lower value 1.01 | S. cerevisiae deletion strains, locus YKL190W, strain CNB1, stronger effect = lower value 1.02 | S. cerevisiae deletion strains, locus YKR001C, strain vps1, stronger effect = lower value 0.989 | S. cerevisiae deletion strains, locus YKR026C, strain gcn3, stronger effect = lower value 1 | S. cerevisiae deletion strains, locus YKR091W, strain srl3, stronger effect = lower value 0.996 | S. cerevisiae deletion strains, locus YLL001W, strain dnm1, stronger effect = lower value 0.994 | S. cerevisiae deletion strains, locus YLL026W, stronger effect = lower value 1 | S. cerevisiae deletion strains, locus YLL041C, strain sdh2, stronger effect = lower value 1 | S. cerevisiae deletion strains, locus YLR027C, strain aat2, stronger effect = lower value 1.01 | S. cerevisiae deletion strains, locus YLR039C, strain RIC1, stronger effect = lower value 1.04 | S. cerevisiae deletion strains, locus YLR058C, strain SHM2, stronger effect = lower value 1.01 | S. cerevisiae deletion strains, locus YLR102C, strain apc9, stronger effect = lower value 0.984 | S. cerevisiae deletion strains, locus YLR113W, strain HOG1, stronger effect = lower value 0.987 | S. cerevisiae deletion strains, locus YLR221C, strain rsa3, stronger effect = lower value 1 | S. cerevisiae deletion strains, locus YLR258W, strain gsy2, stronger effect = lower value 0.992 | S. cerevisiae deletion strains, locus YLR262C, strain YPT6 (second series), stronger effect = lower value 1.02 | S. cerevisiae deletion strains, locus YLR262C, strain YPT6, stronger effect = lower value 1.04 | S. cerevisiae deletion strains, locus YLR268W, strain sec22, stronger effect = lower value 0.981 | S. cerevisiae deletion strains, locus YLR320W, strain mms22, stronger effect = lower value 1 | S. cerevisiae deletion strains, locus YLR330W, strain CHS5, stronger effect = lower value 1.02 | S. cerevisiae deletion strains, locus YLR342W, strain FKS1 (second series), stronger effect = lower value 0.996 | S. cerevisiae deletion strains, locus YLR342W, strain FKS1, stronger effect = lower value 1 | S. cerevisiae deletion strains, locus YLR357W, strain rsc2, stronger effect = lower value 0.987 | S. cerevisiae deletion strains, locus YLR370C, strain arc18, stronger effect = lower value 1.02 | S. cerevisiae deletion strains, locus YLR371W, strain rom2, stronger effect = lower value 0.99 | S. cerevisiae deletion strains, locus YLR384C, strain iki3, stronger effect = lower value 0.998 | S. cerevisiae deletion strains, locus YLR418C, strain cdc73, stronger effect = lower value 0.982 | S. cerevisiae deletion strains, locus YML016C, strain PPZ1, stronger effect = lower value 1.02 | S. cerevisiae deletion strains, locus YML032C, strain rad52, stronger effect = lower value 0.985 | S. cerevisiae deletion strains, locus YML120C, strain ndi1, stronger effect = lower value 1.01 | S. cerevisiae deletion strains, locus YML124C, strain tub3, stronger effect = lower value 0.984 | S. cerevisiae deletion strains, locus YMR058W, strain fet3, stronger effect = lower value 1.01 | S. cerevisiae deletion strains, locus YMR078C, strain ctf18, stronger effect = lower value 1 | S. cerevisiae deletion strains, locus YMR125W, strain sto1, stronger effect = lower value 0.987 | S. cerevisiae deletion strains, locus YMR129W, stronger effect = lower value 1.01 | S. cerevisiae deletion strains, locus YMR205C, strain PFK2, stronger effect = lower value 0.967 | S. cerevisiae deletion strains, locus YMR223W, strain ubp8, stronger effect = lower value 0.983 | S. cerevisiae deletion strains, locus YMR231W, strain pep5, stronger effect = lower value 1.01 | S. cerevisiae deletion strains, locus YMR263W, strain SAP30, stronger effect = lower value 1.03 | S. cerevisiae deletion strains, locus YMR307W, strain GAS1, stronger effect = lower value 1.01 | S. cerevisiae deletion strains, locus YNL067W, strain RPL9B, stronger effect = lower value 1.02 | S. cerevisiae deletion strains, locus YNL071W, strain lat1, stronger effect = lower value 1.02 | S. cerevisiae deletion strains, locus YNL128W, strain TEP1, stronger effect = lower value 1.02 | S. cerevisiae deletion strains, locus YNL153C, strain GIM3, stronger effect = lower value 1.01 | S. cerevisiae deletion strains, locus YNL183C, strain NPR1, stronger effect = lower value 0.894 | S. cerevisiae deletion strains, locus YNL209W, strain ssb2, stronger effect = lower value 0.997 | S. cerevisiae deletion strains, locus YNL233W, strain BNI4, stronger effect = lower value 1.02 | S. cerevisiae deletion strains, locus YNL248C, strain rpa49, stronger effect = lower value 1.01 | S. cerevisiae deletion strains, locus YNL250W, strain rad50, stronger effect = lower value 0.982 | S. cerevisiae deletion strains, locus YNL271C, strain bni1, stronger effect = lower value 0.984 | S. cerevisiae deletion strains, locus YNL298W, strain CLA4, stronger effect = lower value 0.987 | S. cerevisiae deletion strains, locus YNL307C, strain MCK1, stronger effect = lower value 0.988 | S. cerevisiae deletion strains, locus YNL322C, strain KRE1 (second series), stronger effect = lower value 1 | S. cerevisiae deletion strains, locus YNL322C, strain KRE1, stronger effect = lower value 1.01 | S. cerevisiae deletion strains, locus YNR049C, strain mso1, stronger effect = lower value 1.01 | S. cerevisiae deletion strains, locus YNR052C, strain pop2, stronger effect = lower value 0.991 | S. cerevisiae deletion strains, locus YOL006C, strain TOP1, stronger effect = lower value 1.03 | S. cerevisiae deletion strains, locus YOL012C, strain htz1 0.942 | S. cerevisiae deletion strains, locus YOL147C, strain pex11, stronger effect = lower value 0.987 | S. cerevisiae deletion strains, locus YOR001W, strain rrp6, stronger effect = lower value 1.01 | S. cerevisiae deletion strains, locus YOR061W, strain CKA2, stronger effect = lower value 1.01 | S. cerevisiae deletion strains, locus YOR069W, strain VPS5, stronger effect = lower value 1.01 | S. cerevisiae deletion strains, locus YOR070C, strain gyp1, stronger effect = lower value 1.01 | S. cerevisiae deletion strains, locus YOR080W, strain dia2, stronger effect = lower value 0.988 | S. cerevisiae deletion strains, locus YOR083W, strain WHI5, stronger effect = lower value 1.01 | S. cerevisiae deletion strains, locus YOR106W, strain vam3, stronger effect = lower value 1.02 | S. cerevisiae deletion strains, locus YOR136W, strain idh2, stronger effect = lower value 0.99 | S. cerevisiae deletion strains, locus YOR144C, strain elg1, stronger effect = lower value 1 | S. cerevisiae deletion strains, locus YOR184W, strain ser1, stronger effect = lower value 0.979 | S. cerevisiae deletion strains, locus YOR231W, strain MKK1, stronger effect = lower value 0.982 | S. cerevisiae deletion strains, locus YOR265W, strain rbl2, stronger effect = lower value 1.01 | S. cerevisiae deletion strains, locus YOR270C, strain vph1, stronger effect = lower value 1.1 | S. cerevisiae deletion strains, locus YOR290C, strain snf2, stronger effect = lower value 0.975 | S. cerevisiae deletion strains, locus YOR316C, strain cot1, stronger effect = lower value 0.997 | S. cerevisiae deletion strains, locus YPL051W, strain arl3, stronger effect = lower value 1.01 | S. cerevisiae deletion strains, locus YPL055C, strain LGE1, stronger effect = lower value 1.02 | S. cerevisiae deletion strains, locus YPL078C, strain atp4, stronger effect = lower value 1.03 | S. cerevisiae deletion strains, locus YPL106C, strain sse1, stronger effect = lower value 0.975 | S. cerevisiae deletion strains, locus YPL240C, strain hsp82, stronger effect = lower value 1.01 | S. cerevisiae deletion strains, locus YPL241C, strain CIN2, stronger effect = lower value 1.01 | S. cerevisiae deletion strains, locus YPL256C, strain CLN2, stronger effect = lower value 1.01 | S. cerevisiae deletion strains, locus YPR119W, strain clb2, stronger effect = lower value 0.99 | S. cerevisiae deletion strains, locus YPR141C, strain kar3, stronger effect = lower value 0.995 | S. cerevisiae deletion strains, locus YPR163C, strain tif3, stronger effect = lower value 0.99 | S. cerevisiae deletion strains, locus YPR167C, strain met16, stronger effect = lower value 0.991 | S. cerevisiae deletion strains, strain wtn01, stronger effect = lower value 0.989 | S. cerevisiae strains, strain wild type, stronger effect = lower value 1
